According to PubChem BioAssay AID1850 (Southern Research Specialized Biocontainment Screening …, 2009):
In all, about 310,000 compounds went through this assay and about 1,000 (0.32%) were called active. How the calls were made is not given here. The list is a sample of the results. Entries with a potency or affinity are not part of this list.

test: Inhibition of PhoP regulon, Salmonella typhi GFP reporter cells, confirmation, 4 h (AID 1850); details: Salmonella Typhi PhoP-promoter GFP reporter, fluorescence, at 50 µM, stronger effect = higher value;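 further: 0% = induced wells with vehicle and 100% = uninduced wells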

Structure (SMILES)	inhibition
O=C(N/C(=C/c1ccco1)C(=O)N1CCOCC1)c1ccccc1Br	7.88% (inactive)
O=C(NC1CCCCC1)C(c1ccncc1)N(Cc1ccc(F)cc1)C(=O)c1ccccn1 (configuration not stated)	-1.84% (inactive)
CN(C)CC(O)COc1cc2ccccc2cc1C(=O)N1CCCCC1 (configuration not stated)	9.49% (inactive)
CCCCCCCC(=O)Nc1ccc(S(=O)(=O)Nc2nccs2)cc1	-7.23% (inactive)
O=C1CSC(c2cccc([N+](=O)[O-])c2)N1CCN1CCCCC1 (configuration not stated)	-7.55% (inactive)
CC(=O)c1c(N2CCOCC2)nc(=S)n(-c2ccc([N+](=O)[O-])cc2)c1C	3.58% (inactive)
Cc1cc(/C([O-])=C(/C(=S)Nc2ccc(F)cc2)[n+]2ccccc2)c(C)n1Cc1ccccc1Cl	-18.8% (inactive)
OCCN1CCN(c2ncnc3scc(-c4ccc(F)cc4)c23)CC1	4.62% (inactive)
OCc1ccc(O)c2ncccc12	0.16% (inactive)
Oc1ccc(CN2CCc3ccccc3C2)c2cccnc12	-5.43% (inactive)
COc1ccccc1N1CCN(Cc2cc(Br)c(O)c3ncccc23)CC1	3.41% (inactive)
COc1ccccc1N1CCN(Cc2ccc(OC)c(OC)c2OC)CC1	5.73% (inactive)
COCCn1cnc2c1c(=O)n(CC(=O)OCC(=O)NCCCc1ccccc1)c(=O)n2Cc1ccccc1	5.65% (inactive)
Cc1nc2cc(NC(=O)c3ccc(S(=O)(=O)N(C)c4ccccc4)cc3)ccc2o1	-24.8% (inactive)
CC(C)NC(=O)CCCc1ccccc1	-2.72% (inactive)
CC[n+]1c(/C=C/C=C/N(C(C)=O)c2ccccc2)sc2ccccc21	-299% (inactive)
CC[n+]1c(/C=C(/C)SC)sc2ccccc21	-5.74% (inactive)
CN(C)c1ccc(/C=C/C=C/c2sc3ccccc3[n+]2C)cc1	14.1% (inactive)
CCN1/C(=C/C=C/C=C/C=C/c2sc3ccccc3[n+]2CC)Sc2ccccc21	5.61% (inactive)
CC[n+]1c(/C=C/Nc2ccccc2)sc2ccccc21	11.1% (inactive)
CC[n+]1c(/C=C(\C)SC)sc2ccccc21	8.28% (inactive)
COc1ccc(/C=C/C2=CCN(Cc3ccc(OC)cc3)CC2)cc1	5.66% (inactive)
COc1ccc(CN2CC(C(N)=O)Oc3ccccc32)cc1F (configuration not stated)	-14.6% (inactive)

Structure (SMILES)	inhibition
Cc1ccccc1C(=O)Nc1c(C(=O)N2CCCC2)cnn1-c1ccccc1	-11.9% (inactive)
CN(C)S(=O)(=O)c1ccc(NC(=O)COC(=O)CC2CC3CCC2C3)cc1 (configuration not stated)	-11.3% (inactive)
Cc1ccc(C)n1-c1ccccc1N	7.67% (inactive)
C/C(CC(=O)NC1C2CC3CC(C2)CC1C3)=N\NC(=O)Cc1cccs1 (configuration not stated)	5.86% (inactive)
CC(=O)Oc1c(C)cc(O)c2ccccc12	-6.69% (inactive)
CC(=O)c1coc2c1cc(O)c1ccccc12	-10.2% (inactive)
COc1ccc2[nH]cc(C(=O)CN3CCCC(C)(C)C3)c2c1	12.1% (inactive)
CCOC(=O)CCNC(=O)Nc1ccc2nc(C)n(Cc3ccccc3Cl)c(=O)c2c1	12% (inactive)
CC(=O)N(Cc1cc2cc(C)c(C)cc2n2nnnc12)CC1COCCO1 (configuration not stated)	-4% (inactive)
CC(C)N(Cc1nc(-c2ccccc2)no1)C(=O)c1ccc2c(c1)OCO2	1.2% (inactive)
COc1ccc(CCC(=O)NCCOc2ccc(Cl)cc2)cc1	-4.36% (inactive)
CN1CCc2nc(SCC(=O)Nc3ccc(OC(F)(F)F)cc3)c(C#N)c(-c3cccs3)c2C1	-3.5% (inactive)
COc1ccc(NC(=O)CSc2nc3c(c(-c4cccs4)c2C#N)CN(C)CC3)cc1OC	0.71% (inactive)
COc1ccccc1Nc1ccc([N+](=O)[O-])cc1N	2.25% (inactive)
CC1CC(C)CN(S(=O)(=O)c2ccc3c(c2)CC(C)N3C(=O)C2CC2)C1 (configuration not stated)	-20.4% (inactive)
CCc1ccc(-c2cc(C)no2)cc1S(=O)(=O)N1CCN(c2ccc(OC)cc2)CC1	-6.02% (inactive)
O=[N+]([O-])c1ccc(N2CCCC2)c2ncccc12	-3.29% (inactive)
O=[N+]([O-])c1cccc2c(N3CCOCC3)ccnc12	-0.36% (inactive)
Cc1cc(C)cc(OCC(=O)Nc2cccc(-c3nnc(-c4ccco4)o3)c2)c1	3.78% (inactive)
CCCCNC(=O)O[C@@H]1C[C@H]2CCC(=O)N3CC[C@@H](C1)[C@@H]23	4.97% (inactive)
CCC(C)c1ccc(NC(=O)c2[nH]c(C)c(C(C)=O)c2C)cc1 (configuration not stated)	-9.52% (inactive)
Cc1ccc(O)c(C=Nc2ccc3[nH]ncc3c2)c1	-7.82% (inactive)
COc1ccc(C=Nc2ccc3[nH]ncc3c2)c(O)c1	0.93% (inactive)

Structure (SMILES)	inhibition
CC1=C(C#N)C(c2cccnc2)C2=C(N1)c1ccccc1C2=O (configuration not stated)	1.42% (inactive)
Cc1ccc(Nc2ccc(NCc3ccccc3)nn2)cc1C	-4.54% (inactive)
Cc1cccc(Nc2ccc(NCc3ccccc3)nn2)c1	5.48% (inactive)
O=C(O)/C=C/C(=O)N1CCN(c2ccc(F)cc2)CC1	2.57% (inactive)
Cc1c(Cc2ccccc2)c(=O)oc2cc(OCC(=O)N[C@@H](Cc3ccccc3)C(=O)O)ccc12	1.41% (inactive)
C#CCOCCOCCOCCNc1nc(N2CCN(C(=O)C(Cc3cc4ccccc4[nH]3)n3cc(C(N)C(C)CC)nn3)CC2)nc(N2CCN(C(=O)C(Cc3cc4ccccc4[nH]3)n3cc(C(N)C(C)CC)nn3)CC2)n1 (configuration not stated)	37.5% (inactive)
C#CCOCCOCCOCCNc1nc(N2CCN(C(=O)[C@H](Cc3cc4ccccc4[nH]3)n3cc(C(N)CC(C)C)nn3)CC2)nc(N2CCN(C(=O)[C@H](CCC(=O)O)n3cc(C(N)[C@H](C)CC)nn3)CC2)n1 (some centres not stated)	-6.17% (inactive)
C#CCOCCOCCOCCNc1nc(N2CCOCC2)nc(N2CCN(C(=O)[C@H](Cc3cc4ccccc4[nH]3)n3cc([C@@H](N)CC(C)C)nn3)CC2)n1	7.58% (inactive)
C#CCOCCOCCOCCNc1nc(N2CCN(C(=O)[C@H](CCC(=O)O)n3cc(C(N)CC(C)C)nn3)CC2)nc(N2CCN(C(=O)[C@H](Cc3cc4ccccc4[nH]3)n3cc(C(N)CC(C)C)nn3)CC2)n1 (some centres not stated)	-7.76% (inactive)
CN(C)C(=S)Nc1ccc(Cc2ccncc2)cc1	-0.62% (inactive)
CCN(Cc1ccccc1)C(=O)c1cccc(S(=O)(=O)N2CCN(c3ccccc3)CC2)c1	1.18% (inactive)
COCCCN1CN(S(=O)(=O)c2ccc(C)cc2C)c2nc3ccccc3nc21	6.06% (inactive)
COCCCNC(=O)c1ccccc1N(Cc1ccccc1)S(=O)(=O)c1ccccc1	-7.24% (inactive)
N=c1c2c(n(Cc3ccc(F)cc3)c3c1CCC3)CCCC2	5.47% (inactive)
CCn1c2c(c(=N)c3c1CCC3)CCCC2	8.7% (inactive)
Clc1cccc(CN2CCCCCC2)c1	-6.25% (inactive)
N=c1c2c(n(Cc3ccc(Br)cc3)c3c1CCC3)CCCC2	-4.26% (inactive)
N=c1c2c(n(Cc3ccc(F)cc3)c3c1CCC3)CCC2	-1.84% (inactive)
N=c1ccn(Cc2ccc(Cl)cc2Cl)cc1	22.8% (inactive)
N=c1c2c(n(Cc3ccc([N+](=O)[O-])cc3)c3c1CCC3)CCCC2	-1.87% (inactive)
N=c1c2c(n(Cc3ccccc3)c3c1CCC3)CCC2	-2.77% (inactive)
COc1ccc(N2CCN(S(=O)(=O)CCNC(=O)/C=C/c3ccc4c(c3)OCO4)CC2)cc1	-1.81% (inactive)
CC(C)NC(=O)C(=O)NCc1ccccn1	15.4% (inactive)

Structure (SMILES)	inhibition
CN(CCn1ccnc1)Cc1cn(Cc2ccccc2)nc1-c1ccc2c(c1)OCO2	8.95% (inactive)
CCCn1c(=O)c(C(=O)NCCc2ccc(OC)c(OC)c2)c(O)c2ccccc21	3.2% (inactive)
CCn1c(/N=C/c2ccccc2O)nc2ccccc21	-0.93% (inactive)
CCN1CCSc2ccc(C(=O)NCc3ccc(OC(C)C)cc3)cc21	-2.46% (inactive)
O=C(CNCCC1=CCCCC1)Nc1ccccc1N1CCCCCC1	5.47% (inactive)
COc1ccc(NC(=O)CNCCC2=CCCCC2)cc1	-8.03% (inactive)
Clc1ccc2ccc3cccnc3c2n1	2.67% (inactive)
O=S1(=O)NC(=NCCc2ccccn2)c2ccccc21	-5.57% (inactive)
Cc1ccc2ccc3cccnc3c2n1	2.32% (inactive)
Cc1ccc2c(c1)-c1ccccc1S(=O)(=O)N2	-6.75% (inactive)
CCC(C)c1ccccc1N1CC(C(=O)Nc2cc(S(=O)(=O)N3CCOCC3)ccc2OC)CC1=O (configuration not stated)	1.56% (inactive)
CSc1ccc(C2NC(=O)CCC2[N+](=O)[O-])cc1 (configuration not stated)	9.78% (inactive)
Cc1c(C(=O)N2CCN(C(=O)c3ccco3)CC2)oc2c(Cl)cccc12	5.99% (inactive)
Cc1ccc(C(=O)O/N=C/C2=C(Cl)c3ccccc3CC2)cc1	3.65% (inactive)
O=C(O/N=C/C1=C(Cl)c2ccccc2CC1)c1ccc(F)cc1	-1% (inactive)
CCC(C)NCCOc1cc(C)cc(C)c1C (configuration not stated)	10.5% (inactive)
CCOC(=O)c1c(C)[nH]c(C)c1S(=O)(=O)N1c2ccccc2CC1C (configuration not stated)	-32.7% (inactive)
CCOc1ccccc1N1C(=O)NC(=O)C(CCc2ccncc2)(CCc2ccncc2)C1=O	-6.46% (inactive)
COC(=O)CSC1=NS(=O)(=O)c2ccccc21	-2.6% (inactive)
CCc1cccc(NC(=O)CSc2nc3c(c(=O)[nH]2)CCCC3)c1	8.6% (inactive)
CN1CCN(/N=C/c2cccc(Cl)c2Cl)CC1	0.18% (inactive)
CN1CCN(/N=C/c2ccc(-c3ccccc3)cc2)CC1	1.69% (inactive)
CCC(C)(C)NC(=O)C(c1ccc(OC)cc1)N(C(=O)CCC(=O)Nc1cc(C)on1)c1cccc(OC)c1 (configuration not stated)	1.27% (inactive)
